Screening results: PubChem BioAssay, Johns Hopkins Ion Channel Center
KCNQ2 pot: potentiators of rat KCNQ2 potassium channel. CHO-K1 KCNQ2, FluxOR thallium flux fluorescence; stronger effect = higher value. B-score at 10 µM. 310,000 tested, 0.54% active. AID 2239, 2010;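 active = fluorescence ratio B-score at least 3 SD of library B-scores, with initial fluorescence B-score within 3 of them, cut at about 5.3 in these data; same plate scores as AID 2156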;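 note: B-score of peak minus minimum over baseline fluorescence ratio after K+ and Tl+ stimulus; positive B-score means potentiation of KCNQ2 with more thallium influx and brighter signal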
Target sequence (O88943 whole entry, looked up): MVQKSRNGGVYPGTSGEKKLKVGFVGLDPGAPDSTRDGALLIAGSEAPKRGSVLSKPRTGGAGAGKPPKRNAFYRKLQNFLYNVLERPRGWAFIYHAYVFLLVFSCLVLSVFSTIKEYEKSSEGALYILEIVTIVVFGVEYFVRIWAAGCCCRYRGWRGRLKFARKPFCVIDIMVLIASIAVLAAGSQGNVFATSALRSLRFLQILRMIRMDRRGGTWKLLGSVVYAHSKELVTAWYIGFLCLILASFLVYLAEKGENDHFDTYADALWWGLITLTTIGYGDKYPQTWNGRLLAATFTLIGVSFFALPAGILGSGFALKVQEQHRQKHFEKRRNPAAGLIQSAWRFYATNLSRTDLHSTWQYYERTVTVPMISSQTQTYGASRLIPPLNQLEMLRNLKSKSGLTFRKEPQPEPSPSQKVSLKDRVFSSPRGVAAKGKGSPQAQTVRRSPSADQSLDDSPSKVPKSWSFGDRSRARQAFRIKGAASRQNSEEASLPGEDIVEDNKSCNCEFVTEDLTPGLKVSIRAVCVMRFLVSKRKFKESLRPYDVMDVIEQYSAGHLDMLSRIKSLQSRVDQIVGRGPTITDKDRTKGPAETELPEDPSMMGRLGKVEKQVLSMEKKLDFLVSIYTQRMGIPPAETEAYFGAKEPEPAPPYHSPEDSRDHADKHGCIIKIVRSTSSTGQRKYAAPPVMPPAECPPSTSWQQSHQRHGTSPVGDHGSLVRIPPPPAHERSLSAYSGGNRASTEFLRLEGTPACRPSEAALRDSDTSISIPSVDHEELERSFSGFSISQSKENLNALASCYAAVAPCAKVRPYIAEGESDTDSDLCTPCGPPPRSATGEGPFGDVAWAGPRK
KCNQ2 block: rat KCNQ2 potassium channel inhibitors, primary screen, cell-based, CHO-K1, FluxOR thallium flux, B-score; B-score at 10 µM; 310,000 tested, 1.1% active; 20 min; stronger effect = lower value; Potassium voltage-gated channel subfamily KQT member 2 (Rattus norvegicus), O88943;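 active = fluorescence ratio B-score at most minus 3 library SDs, with starting brightness B-score within 2 library SDs, cut at about -5.5 in these data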
Kir21 confirm: mouse Kir2.1 channel blockers, retest, confirmation, cell-based, FluxOR thallium flux, duplicate | 2,300 tested, 41% active | Tl flux remaining, % of negative control (stronger effect = lower value), % at 10 µM | Kir2.1-expressing cells, FluxOR thallium flux fluorescence; stronger effect = lower value | shares compounds with KCNQ2 pot;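 active = Primary-screen hit whose thallium flux fell at least 3 control SD below untreated wells in both duplicates, with normal baseline fluorescence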;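 note: 0% = blank wells without stimulus and 100% = stimulated no-compound controls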
HEK293 ctr: alters thallium flux in parental HEK293 cells, Kir2.1 counter-screen. FluxOR signal as % of negative control (100 = no effect), % at 10 µM. shares compounds with KCNQ2 pot. AID 2105. 2,300 tested, 19% active. FluxOR thallium flux fluorescence; 0% = unstimulated blank wells;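 active = dye signal at least 3 control SD above or below untreated wells in both duplicates, raw fluorescence within 3, either direction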;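 note: percent is based on the flux ratio of peak minus minimum fluorescence over baseline F0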
CHO-K1 ctr: nonspecific thallium flux increase in parental CHO-K1, confirmation, counter-screen for KCNQ2 potentiator project, cell-based, FluxOR thallium flux, duplicate. activity increase over 3SD of controls, % at 10 µM. parental CHO-K1 cells, FluxOR thallium flux fluorescence; zero = vehicle mean+3SD, 100% = vehicle-minus-blank window. 1,200 tested, 43% active. shares compounds with KCNQ2 pot;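 active = signal rise of at least 3 SD above the untreated control mean, in both duplicate wells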;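 note: counter screen of KCNQ2 potentiator hits so any rise reflects channel-independent effects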
KCNQ1 sel pot: human KCNQ1 channel potentiation off-target, confirmation, selectivity assay for KCNQ2 potentiator project, cell-based, CHO, FluxOR thallium flux; activation over 3SD threshold, % at 10 µM; AID 2283, 2010; 1,200 tested, 28% active; CHO KCNQ1 stable, FluxOR thallium flux fluorescence; beyond 3SD, as % of vehicle-control signal; shares compounds with KCNQ2 pot;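 active = fluorescence ratio rise of at least 3 SD of vehicle wells above their mean, in both replicate wells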;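 note: 0% = vehicle mean plus 3 SD and 100% = vehicle minus unstimulated blank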
KCNQ2 pot conf: rat KCNQ2 channel potentiators, confirmation, cell-based, CHO, FluxOR thallium flux, duplicate | CHO-KCNQ2 cells, FluxOR thallium flux fluorescence | 1,200 tested, 68% active | potentiation, less the hit threshold, % at 10 µM | shares compounds with KCNQ2 pot;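 active = fluorescence ratio rising 3 SD or more over the vehicle control mean in both replicates, plus primary screen hit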;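 note: peak minus minimum thallium fluorescence divided by baseline after K/Tl stimulus; 0% = vehicle mean plus 3 SD and 100% = vehicle minus unstimulated blank difference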
Kir21 spec: mouse Kir2.1 channel activation off-target, confirmation, selectivity assay for KCNQ2 potentiator project, cell-based, HEK293, FluxOR thallium flux; shares compounds with KCNQ2 pot; HEK293 Kir2.1, FluxOR thallium flux fluorescence; activity over 3SD threshold, % at 10 µM; 1,200 tested, 2% active;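 active = fluorescence ratio rise of at least 3 SD above the vehicle-control mean, seen in both replicates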;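 note: 0% = vehicle mean plus 3 SD and 100% = vehicle minus no-stimulus blank window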
KCNQ2 W236L pot: potentiators of retigabine-insensitive KCNQ2 W236L, mechanism study for KCNQ2 potentiator project, cell-based, rat KCNQ2 W236L, CHO, automated patch clamp. shares compounds with KCNQ2 pot. automated patch clamp current. current increase over 3SD of negative controls (%), stronger effect = higher value, % at 25 µM. 940 tested, 10% active;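 active = current increase at least 3 SD of the untreated controls above them in both duplicate recordings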
* marks the source's active call; other numbers are inactive results; i = inactive; nt = not tested or not shown. Only some compounds are listed: those with a hit (about 1.6% of all), similar ones and a draw of the others.

SMILES | KCNQ2 pot | KCNQ2 block | Kir21 confirm | HEK293 ctr | others
CCCCCN=C(N)N/N=C/c1c[nH]c2ccc(OC)cc12 | 8.8* | i | i | i | CHO-K1 ctr=51*;KCNQ1 sel pot=-18;KCNQ2 pot conf=-43;Kir21 spec=-94
CCc1cccc(CC)c1NC(=O)CN1C2CCCC1CC(NC(=O)Nc1cccc(OC)c1)C2 (configuration not stated) | 0.97 | i | nt | nt
COc1ccc(S(=O)(=O)NN(C)c2ncc(C(F)(F)F)cc2Cl)cc1 | nt | i | 61%* | i
O=C(NCC1CCCN1S(=O)(=O)c1cccs1)c1ccccc1F (configuration not stated) | nt | i | nt | nt
O=C(CN1CCN(S(=O)(=O)c2ccc(F)cc2)CC1)NC1CCCC1 | 2 | i | nt | nt
CC1(CCC(=O)N2CCCC(Nc3ccc(F)cc3)C2)CC1 (configuration not stated) | nt | i | 51%* | i
CCOC(=O)CNC(=O)C1COc2ccccc2O1 (configuration not stated) | nt | i | nt | nt
O=C(Nc1cccnc1)c1ccccc1Oc1ccccc1 | nt | i | nt | nt
COc1cccc(NC(=O)CCNC(=O)Cn2ccc3ccccc3c2=O)c1 | 0.01 | i | nt | nt
O=C(NCc1cccnc1)C1CCN(S(=O)(=O)c2cc(Cl)ccc2Cl)CC1 | nt | i | nt | nt
CCN(CC)c1ccc(NC(=S)NC(=O)c2ccco2)cc1 | 11* | i | i | 204%* | CHO-K1 ctr=-14;KCNQ1 sel pot=-18;KCNQ2 pot conf=28*;Kir21 spec=-29;KCNQ2 W236L pot=i
O=C(Nc1cccc(N=Cc2cc(Br)cc(Br)c2O)c1)c1ccco1 | 9.3* | i | i | i | CHO-K1 ctr=56*;KCNQ1 sel pot=49*;KCNQ2 pot conf=15*;Kir21 spec=-36;KCNQ2 W236L pot=i
COc1ccc(OC)c(-c2csc(N(Cc3ccco3)C(=O)c3cccs3)n2)c1 | nt | i | nt | nt
COC(=O)c1ccc(CN2CCC(Oc3cccc(C(=O)N4CCOCC4)c3)CC2)cc1 | 0.02 | i | nt | nt
COc1cc(OC)c(NS(=O)(=O)c2cc(Br)cnc2N)cc1Cl | 0.48 | i | 72%* | 72%*
CC(=O)Nc1ccc2c(c1)CCc1ccccc1-2 | nt | i | nt | nt
N#C/C(=C\c1cccc(Br)c1)C(=O)N1CCCCC1 | -8.5 | -8.5* | 45%* | i
O=C(Cc1cccc(C(F)(F)F)c1)Nc1ccccc1N1CCCC1 | 11* | i | i | i | CHO-K1 ctr=-11;KCNQ1 sel pot=-21;KCNQ2 pot conf=60*;Kir21 spec=-52;KCNQ2 W236L pot=i
Nc1ccccc1C(=O)NNC1=C(C(=O)C(F)(F)F)CCC1 | 6.8* | i | i | i | CHO-K1 ctr=18*;KCNQ1 sel pot=-14;KCNQ2 pot conf=0;Kir21 spec=-29;KCNQ2 W236L pot=i
Cc1cccc(OCC(=O)NC(=S)Nc2ccccc2N2CCOCC2)c1C | nt | i | nt | nt
COc1cc2c(cc1NC(=O)c1cc(-c3ccccn3)nc3ccccc13)oc1ccccc12 | nt | i | nt | nt
CCn1c(=O)cc(SCC(=O)NCC2CCCO2)c2ccccc21 (configuration not stated) | 1.1 | i | nt | nt
Cc1cc(C(=O)Nc2nncs2)oc1C | nt | i | nt | nt
O=C(COC(=O)c1cc[n+]([O-])cc1)Nc1ccc([N+](=O)[O-])cc1Cl | 0.47 | i | nt | nt
